Compound activity (PubChem)
This is a sample that favours compounds with a hit; in the whole collection about 3% have one here.
Ub-GFP proteasome – Ubiquitin-GFP Assay. Ubiquitin-GFP reporter cells, proteasome inhibition, GFP fluorescence; response scale: untreated = 0%, 10 µM MG-132 = 100%. Potency, µM (titrated, usually from 45.9 µM), usual class: activators. 67,000 tested, under 10 active. AID 526, 2006; active = well fitted activation curve with a large enough effect, not every such curve was filed as active; inconclusive = small, poorly fitted or top-dose-only effect, or another doubt; inactive = no such curve, though single readings can be large or run the other way
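U2OS cells stably expressing ubiquitin(G76V)-GFP, seeded overnight in 0.5% FBS medium, were exposed to compounds (qHTS, 46 uM to 2.9 nM) for 4 hr at 37 °C. GFP-positive cells were counted by laser cytometry (488 ex/515 em), normalized between basal and 10 uM MG-132.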
Epigenetic mod – qHTS Assay for Epigenetic Modulators; mouse C127i GFP locus derepression, cytometry, 30 h; Potency, µM (top dose mostly 46.1 µM); hit rate 0.09% among 68,000
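Murine C127i mammary cells carrying a silenced, stably integrated CMV-driven GFP reporter were treated with compound for 30 hours at 37 C. After PBS washes, GFP-positive cells were counted by laser-scanning microplate cytometry.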
HEK293 cAMP cs – qHTS Assay for Agonists of the Thyroid Stimulating Hormone Receptor: Activators of Intracellular cAMP Concentrations in Parental HEK 293. hit rate 2.5% among 73,000. AID 938, 2007. Potency, µM (series often up to 57.1 µM), hits mostly activators. parental HEK293 CNG cAMP sensor, membrane potential fluorescence; also: nearly all actives have a fitted effect of over 55% in size
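Counterscreen for endogenous-receptor signalling: CNG-channel HEK 293 cells report cAMP rise by membrane depolarization. After 60 min dye equilibration with 100 uM RO 20-1724, compounds incubated 30 min before bottom-read fluorescence at 590 nm.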
HBB splice mod – qHTS Assay for Modulators of Hemoglobin Beta Chain Splicing; HBB splicing reporter cell assay, activation; EGFP reporter with mutant IVS2-654 intron; response scale: normalised to 500 nM splice-correcting PNA; Potency, µM (top dose mostly 46.1 µM), usual class: activators; hit rate 0.06% among 65,000; AID 925, 2007
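HeLa cells stably expressing EGFP interrupted by mutant beta-globin intron 2 (IVS2-654), 500/well in 2% FCS. Treated with compound for 2 days at 37C. Splicing correction scored as total well GFP intensity (488 nm excitation, 500-520 nm emission); 500 nM antisense PNA served as control.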
TSHR ag – qHTS Assay for Agonists of the Thyroid Stimulating Hormone Receptor; HEK293-CNG-TSHR cells (CNG channel as cAMP sensor), membrane potential dye, cAMP; Potency, µM (titrated, usually from 57.1 µM), usual class: activators; hit rate 0.48% among 73,000; AID 926, 2007; active = well fitted activation curve with a large enough effect in the main read-out, with a control signal flat, not every such curve was filed as active; inconclusive = small, poorly fitted or top-dose-only effect, or a change in a side signal; inactive = no such curve, though single readings can be large or run the other way; reference of the percent scale not stated here;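 also: the control signal comes from parental cells without the receptor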
Target sequence (P16473 whole entry, looked up): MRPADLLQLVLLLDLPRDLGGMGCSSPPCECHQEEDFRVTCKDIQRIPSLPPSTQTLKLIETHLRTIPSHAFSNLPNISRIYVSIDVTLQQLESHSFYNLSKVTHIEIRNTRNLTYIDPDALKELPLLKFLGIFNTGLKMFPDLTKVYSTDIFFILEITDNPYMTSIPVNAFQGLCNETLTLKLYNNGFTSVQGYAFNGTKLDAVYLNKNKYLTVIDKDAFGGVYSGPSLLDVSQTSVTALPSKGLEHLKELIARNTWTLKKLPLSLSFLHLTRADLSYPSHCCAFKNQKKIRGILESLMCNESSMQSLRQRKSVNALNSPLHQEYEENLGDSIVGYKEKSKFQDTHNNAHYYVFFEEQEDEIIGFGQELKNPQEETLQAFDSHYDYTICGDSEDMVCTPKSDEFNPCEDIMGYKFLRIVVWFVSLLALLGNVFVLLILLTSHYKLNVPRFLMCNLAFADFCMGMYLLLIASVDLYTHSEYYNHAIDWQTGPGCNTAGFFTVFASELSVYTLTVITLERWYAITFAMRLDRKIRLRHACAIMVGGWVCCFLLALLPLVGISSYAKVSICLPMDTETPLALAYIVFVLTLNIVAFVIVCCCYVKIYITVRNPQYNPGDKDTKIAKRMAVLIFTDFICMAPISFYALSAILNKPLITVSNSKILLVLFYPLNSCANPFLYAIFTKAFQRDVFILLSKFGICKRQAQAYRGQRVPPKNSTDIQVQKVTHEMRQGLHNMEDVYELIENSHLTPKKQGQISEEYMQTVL
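cAMP rise detected as CNG-channel membrane depolarization by fluorescent dye (emission 590 nm), 30 min after compound, following 60 min dye loading containing 100 uM RO 20-1724 at room temperature. Cells: TSHR/CNG HEK 293, with parental CNG HEK 293 as control.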
Numbers stand for hits; - = inactive; ? = inconclusive; . = no result shown; ! = a repeat was not active; [ ] = remark or other dose. Unless noted, calls follow the shape of the dose curve; as a rule, active = well fitted curve in the direction sought with a large enough effect; inconclusive = small, poorly fitted or top-dose-only effect, or another doubt; inactive = no such curve, though single readings can be large; an effect the other way counts as inactive or inconclusive.

SMILES | Ub-GFP proteasome | Epigenetic mod | HEK293 cAMP cs | HBB splice mod | TSHR ag
C=C[C@@H]1CN2CC[C@@H]1C[C@H]2[C@H](O)c1ccnc2ccccc12 | - | -[9.22 µM] | - | . | -
N#CC(C#N)=NNc1ccc(OC(F)(F)F)cc1 | . | . | 0.63µM | - | ?
CN1CCN(c2ccc([N+](=O)[O-])c3[nH]o[n+](=O)c23)CC1 | -[9.17 µM] | -[9.22 µM] | -[11.4 µM] | -[9.22 µM] | .
COC(=O)[C@H]1C[C@@H]1[C@H](NP(=O)(c1ccccc1)c1ccccc1)c1ccccc1 | . | . | 0.5µM | - | ?
CCC(=O)O[C@H]1CC[C@H]2[C@@H]3CCC4=CC(=O)CC[C@]4(C)[C@H]3CC[C@]12C | - | - | 16µM | - | ?
C=C(C)[C@@H]1CN[C@H](C(=O)O)[C@H]1CC(=O)O | - | - | ? | - | ?
O=C(Oc1ccccc1)N1CCC2(CC1)CN(Cc1ccncc1)C2 | - | -[9.22 µM] | - | - | -
CCC/C=C(\CCC)C(NP(=O)(c1ccccc1)c1ccccc1)c1ccccc1 (configuration not stated) | . | . | ? | - | ?
O=C1OC(=O)c2c(Cl)c(Cl)c(Cl)c(Cl)c21 | . | . | 40µM | - | ?
CC(C)(C)C(=O)C1C(=O)c2ccccc2C1=O | . | . | - | 16µM | -
CC(C)CC(N(C)C)C1(c2ccc(Cl)cc2)CCC1 (configuration not stated) | . | . | 25µM | - | ?
Oc1cc(Cl)c(Cl)c(Cl)c1Cl | . | . | 40µM | - | ?
CCCCOC(=O)c1ccccc1C(=O)OCc1ccccc1 | . | . | 16µM | - | ?
CCCCCCCCOC(=O)c1ccccc1C(=O)OCCCCCCCC | . | . | - | - | -
C[C@@H](Cc1ccc(Cl)cc1Cl)NO | -[9.17 µM] | -[9.22 µM] | -[11.4 µM] | -[9.22 µM] | -[11.4 µM]
C[C@@H]1[C@H]2C=C[C@@H]1[C@@H](c1c3ccc(=O)c(O)c-3oc3c(O)c(O)ccc13)[C@@H]2C(=O)O | -[9.17 µM] | -[9.22 µM] | -[11.4 µM] | -[9.22 µM] | -[11.4 µM]
CCOC(=O)c1c(C)n(Cc2ccco2)c2ccc(O)cc12 | - | - | - | - | -
O=C(O)[C@@H]1C[C@H]1[C@@H](NP(=O)(c1ccccc1)c1ccccc1)c1ccccc1 | . | . | - | - | -
CCC(=O)c1cn(Cc2ccccc2C#N)c2ccccc12 | - | - | 20µM | - | ?
O=C(Oc1ccccc1)N1CCC2(CC1)CN(C(c1ccccc1)c1ccccc1)C2 | - | -[9.22 µM] | 32µM | - | ?
Oc1cc(Cl)c(Cl)c(Cl)c1 | . | . | - | - | -
O=C(O)c1nn(Cc2ccc(Cl)cc2Cl)c2ccccc12 | - | - | 40µM! | - | ?
Cc1ccc2ccccc2c1C | . | . | . | - | .
C[C@H]1C(=O)O[C@H]2CCN3CC=C(COC(=O)[C@](C)(O)[C@@]1(C)O)[C@H]23 | - | -[9.22 µM] | - | . | -
COc1ccc(C[C@@H]2NC[C@H](O)[C@H]2OC(C)=O)cc1 | - | -[9.22 µM] | - | . | -
SMILES | Ub-GFP proteasome | Epigenetic mod | HEK293 cAMP cs | HBB splice mod | TSHR ag
c1ccc2c(c1)[nH]c1cnccc12 | . | - | . | . | .
CC[C@@]12CCCN3CC[C@@]4(c5ccc(OC)c(O)c5N(C(C)=O)[C@H]4CC1)[C@H]32 | - | -[9.22 µM] | - | . | -
CC(C)C[C@H]1C(=O)N2CCC[C@@H]2[C@]2(O)O[C@](NC(=O)[C@H]3C=C4c5cccc6[nH]cc(c56)C[C@H]4N(C)C3)(C(C)C)C(=O)N12 | - | -[9.22 µM] | - | . | -
CN(CC1COc2ccccc2O1)c1nc(-c2cccnc2)nc2ccccc12 (configuration not stated) | - | - | 25µM | - | ?
COC(=O)[C@@H]1C[C@@H]1[C@@H](NP(=O)(c1ccccc1)c1ccccc1)c1ccccc1 | . | . | 10µM | - | ?
CC(C)c1nccn1Cc1ccc(Cl)cc1Cl | -[9.17 µM] | -[9.22 µM] | 3.2µM | -[9.22 µM] | ?
Cc1nn(-c2ccccc2)c2c1C(c1ccc3c(c1)OCO3)SCC(=O)N2 (configuration not stated) | - | - | - | - | 10µM
COC(=O)[C@@H]1C[C@H]1[C@@H](NP(=O)(c1ccccc1)c1ccccc1)c1ccccc1 | . | . | 13µM | - | ?
CCOc1ccc2[nH]c(=O)c(CN(CCO)C3(c4nnnn4C4CCCCC4)CCCCC3)cc2c1 | - | - | 25µM | - | ?
CCNC(=O)C1OC(n2cnc3c(N)ncnc32)C(O)C1O (configuration not stated) | . | . | 0.63µM | . | ?
C=C[C@@H]1C[C@@]1(C)[C@@H](NP(=O)(c1ccccc1)c1ccccc1)c1ccccc1 | . | . | 5µM | - | ?
CN[C@H]1[C@H]2[C@H]3CCN2C[C@@H]1O3 | - | -[9.22 µM] | - | . | -
O=C(CCl)c1ccc(Cl)cc1Cl | . | . | - | - | -
N[C@H](Cn1cc(I)c(=O)[nH]c1=O)C(=O)O | - | - | - | - | -
O=C(Cn1cc(C(=O)c2ccccc2F)c2ccccc21)NCc1ccco1 | - | - | - | - | -
C=C(CC1(C(C)NP(=O)(c2ccccc2)c2ccccc2)CC1)c1ccccc1 (configuration not stated) | . | . | 16µM | - | ?
NC(=NCCC[C@@H](N)C(=O)O)N[N+](=O)[O-] | - | - | ? | - | ?
N#Cc1ccccc1Cn1cc(C(=O)c2ccco2)c2ccccc21 | - | - | 16µM | . | ?
CNC(=O)[C@H]1C[C@@H]1[C@H](NP(=O)(c1ccccc1)c1ccccc1)c1ccccc1 | . | . | 16µM | - | ?
CCN(CC)c1ncnc2c1ncn2[C@@H]1O[C@@H](COP(=O)(O)OP(=O)(O)C(Br)(Br)P(=O)(O)O)[C@H](O)[C@H]1O | - | - | - | . | -
N#Cc1ccccc1Cn1cc(C(=O)C2CC2)c2ccccc21 | - | - | ? | . | ?
CC12CCC(=O)C=C1CCC1C2CCC2(C)C(O)CCC12 (configuration not stated) | - | - | - | -[9.22 µM] | -
CC(C)N[C@@H](C)Cc1ccc(I)cc1 | - | - | - | - | -
O=C(O)c1cc[c]([Hg][S]c2ncnc3nc[nH]c23)cc1 | -[9.17 µM] | -[9.22 µM] | -[11.4 µM] | ? | -[11.4 µM]
O=C1C[C@H]2OCCC=C3CN4CC[C@@]56c7ccccc7N1[C@@H]5[C@H]2[C@H]3C[C@@H]46 | - | -[9.22 µM] | - | . | -
SMILES | Ub-GFP proteasome | Epigenetic mod | HEK293 cAMP cs | HBB splice mod | TSHR ag
Oc1c(Cl)c(Cl)cc(Cl)c1Cl | . | . | 40µM | - | ?
CC(C)(C)NCc1cccn1-c1sc2c(c1C#N)CCCC2 | - | - | 25µM | - | ?
CSC([N-]/N=C/c1cccc(C)n1)=[S]=[Cu].CS[C@H]([S-])[N-]/N=C/c1cccc(C)n1 | -[9.17 µM] | -[9.22 µM] | -[11.4 µM] | -[9.22 µM] | -[11.4 µM]
Oc1c(Cl)cc(Cl)cc1Cl | . | . | ? | - | ?
COC(=O)[C@]1(C)C[C@H]1[C@H](NP(=O)(c1ccccc1)c1ccccc1)c1ccccc1 | . | . | ? | - | ?
Cc1c2ccncc2c(C)c2c1[nH]c1ccccc12 | - | 13µM! | - | 13µM | -
O=C(NC[C@H]1CCCCN1)c1cc(OCC(F)(F)F)ccc1OCC(F)(F)F | - | - | 4µM! | - | ?
CCCCn1c(C)c(C(=O)OCC)c2c(CN3CCOCC3)c(O)ccc21 | - | - | 6.3µM | - | ?
